tim23-1 inh: growth inhibitors of tim23-1 mutant yeast. actives 1.3% (n = 330,000). inhibition, % at 20 µM. S. cerevisiae tim23-1 growth, BacTiter-Glo luminescence, 24 h. AID 463212;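 active means growth inhibition of the mutant yeast at or above 50%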;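 further: temperature-sensitive mutant grown at 25 °C; plate controls were DMSO-treated mutant yeast for no effect and medium wells lacking yeast for full effect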
tim10-1 inh: tim10-1 yeast growth inhibition; actives 2.2% (n = 330,000); S. cerevisiae tim10-1 ts strain growth, BacTiter-Glo, 24 h; inhibition, % at 20 µM; AID 463190;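 active means inhibition of at least 40%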;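 further: mutant grown at 25 °C; 0% = DMSO wells with yeast and 100% = wells holding no yeast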
TIM10 inh: TIM10 yeast growth inhibition; S. cerevisiae TIM10 strain growth, BacTiter-Glo luminescence, 24 h; AID 463195; inhibition, % at 10 µM; actives 1.4% (n = 330,000);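 active means inhibition of 40% or more at the single tested concentration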;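 further: wild-type TIM10 isogenic control strain grown at permissive 25 °C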
NALP3 yeast inh: inhibitors of NALP3 inflammasome in yeast. inhibition, % at 10 µM. actives 0.39% (n = 330,000). AID 2825. Yeast reconstituted NLRP3/ASC/caspase-1, beta-gal luminescence, 24 h;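 active means inhibition of 50% or more; inactive means inhibition below 50%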;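 further: plate controls were induced DMSO wells for no effect and uninduced yeast grown without galactose for full effect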
SKKanGAS inh: blocks kanamycin growth of S. pyogenes SKKanGAS strain | BacTiter-Glo, 6 h | inhibition, % at 7.5 µM | actives 1.3% (n = 300,000) | AID 1662;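 active means mean replicate score, as percent of positive control median, at least 50; inconclusive means mean below 50 but one replicate at or above 50; inactive means mean and every replicate below 50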;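 further: strain carries kanamycin resistance gene driven by streptokinase promoter and grows in 40 µg/ml kanamycin; loss of luminescence reflects streptokinase promoter inhibition or plain growth inhibition; 0% = median of DMSO wells and 100% = positive control at its reference dose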
PfHsp90 yeast 2: growth inhibition of yeast expressing Plasmodium Hsp90 | actives 0.32% (n = 310,000) | S. cerevisiae expressing PfHsp90, BacTiter-Glo ATP, 48 h; yeast lacking PDR1 and PDR3 efflux regulators | inhibition, % at 9.4 µM;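 active means every replicate shows inhibition above about 80%, whatever the replicate mean, limit read from the data; inconclusive means mean inhibition reaches the set limit but some replicate falls short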;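 further: 0% = DMSO neutral controls and 100% = 20 µM radicicol positive controls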
TIM10 conf: confirmation of TIM10 yeast growth inhibitors | shares compounds with TIM10 inh | S. cerevisiae tim10 strain growth, BacTiter-Glo luminescence, 24 h | inhibition, % at 10 µM | actives 63% (n = 4,600);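 active means inhibition of yeast growth at or above a set limit in either of two replicates at 10 µM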;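 further: this counterscreen used the strain with wild-type TIM10; 0% = yeast with DMSO and 100% = medium wells lacking yeast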
tim23-1 conf: tim23-1 yeast growth inhibition, confirmed; shares compounds with tim23-1 inh; S. cerevisiae tim23-1 growth, BacTiter-Glo luminescence, 24 h; inhibition, % at 20 µM; actives 83% (n = 4,400); AID 463218;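 active means inhibition above about 39% in either of two replicate wells at 20 µM, limit read from the data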;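 further: temperature-sensitive tim23-1 mutant grown at 25 °C; 0% = DMSO wells with yeast and 100% = medium wells without yeast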
Numbers without * were called inactive; ? = inconclusive; . = not tested or not shown. Hits are enriched below; roughly 4.6% of the tested compounds scored in any of these assays.

SMILES	tim23-1 inh	tim10-1 inh	TIM10 inh	NALP3 yeast inh	SKKanGAS inh	PfHsp90 yeast 2	TIM10 conf	others
CC(=O)NC(=S)NNC(=O)CCc1ccccc1	20	4	24	10	3	-8	.
O=C1CC(N2CCN(c3ccccn3)CC2)C(=O)N1CC(c1ccccc1)c1ccccc1 (stereo not given)	15	26	42*	4	-2	-7	31
CCSc1nnc(NC(=O)c2nn(C(C)C)c(=O)c3ccccc23)s1	57*	32	23	-16	4	-22	.	tim23-1 conf=37*
C/C(CC(=O)N1CCN(C=O)CC1)=N\NC(=O)c1cc2ccccc2cc1O	7	19	3	-5	5	13	.
CCOC(=O)c1sc2ccccc2c1OC(=O)c1ccccc1OC	54*	35	49*	4	8	1	44*	tim23-1 conf=50*
Nc1nc(Nc2ccccc2)nc(NCc2ccco2)c1[N+](=O)[O-]	37	9	-2	2	-3	-31	.
CC1CCCN(Cc2c(O)ccc3c(=O)c(-c4nc5ccccc5s4)c(N)oc23)C1 (stereo not given)	56*	38	52*	14	34	19	51*	tim23-1 conf=58*
COc1ccc(C(=O)/C=C/C(=O)N(Cc2ccccc2)C(C(=O)NC2CCCCC2)c2ccncc2)c(O)c1 (stereo not given)	34	18	23	-2	-3	-39	.
Oc1ccc2ccccc2c1-c1sc(Nc2ccccc2)n[n+]1-c1ccc(F)cc1	26	16	25	25	9	-14	.
O=C(CSc1ccc2ccccc2n1)N/N=C/c1ccccc1O	30	19	41*	22	95*	0	10
O=C(CCSc1ccc(Cl)cc1)NC1CCCCC1	13	8	12	21	4	28	.
CCc1ccccc1NC(=O)C1COc2ccccc2O1 (stereo not given)	5	2	-4	27	3	7	.
C=C(C)COC(=O)c1ccccc1C(=O)OCC1(C)CO1 (stereo not given)	.	.	.	.	.	11	.
CC(=O)c1cccc(NC(=O)c2csc3c2CCCCC3)c1	18	32	19	10	14	-39	.
CC(C)(C)c1ccc(/C=C(\c2nc3ccccc3[nH]2)S(=O)(=O)c2ccccc2)cc1	46	26	47*	27	11	-9	33*
Cc1ccc(-c2cc(-c3n[nH]c(=S)n3C)c3ccccc3n2)cc1	52*	36	50*	35	5	-23	48*	tim23-1 conf=59*
COc1cccc(-n2nnnc2SCC(=O)Nc2ccc(NC(C)=O)cc2)c1	-12	-23	12	-4	-5	4	.
COc1cccc(/C=N/NC(=O)CSc2ccccc2C)c1OC	1	4	14	18	10	-3	.
Cc1cccc(NCc2ccc(O)c3ncccc23)c1C	-7	2	13	-23	11	18	.
O=C(NCCN1CCCCC1)Nc1cccc(F)c1	-2	-9	2	18	-1	11	.
Cc1[nH]c2ccccc2c1N=Nc1ccccc1F	72*	-18	50*	22	4	1	55*	tim23-1 conf=-51
CCOc1cc(Br)c(Br)c(C=Nc2ccc(NC(C)=O)cc2)c1O	76*	-6	71*	10	-2	-22	90*	tim23-1 conf=-61
CC1CCN(CC(=O)Nc2ccc(C(=O)N3CCCCC3)cc2)CC1	-1	-13	0	12	-3	14	.
COc1ccc(CCN(C)C(=S)NC(=O)c2ccc(F)cc2Cl)cc1OC	34	31	45*	16	-4	17	20
COc1ccc(NC(=O)c2ccc([N+](=O)[O-])s2)c([N+](=O)[O-])c1	11	6	15	16	-1	-6	.
SMILES	tim23-1 inh	tim10-1 inh	TIM10 inh	NALP3 yeast inh	SKKanGAS inh	PfHsp90 yeast 2	TIM10 conf	others
CCC1CCc2sc(C(=O)N(C)CC(=O)Nc3cccc(OC)c3)cc2C1 (stereo not given)	51*	19	12	27	.	-30	.	tim23-1 conf=41*
COc1ccc2c(=O)c(-c3ccccc3)c(C)oc2c1	16	-11	-7	30	-10	.	.
CC(C)n1nc(C(=O)Nc2nnc(C3CC3)s2)c2ccccc2c1=O	31	15	15	4	-2	-2	.
Cc1ccc(S(=O)(=O)N(CC(=O)NCC2CCCO2)Cc2ccc(F)cc2)cc1 (stereo not given)	27	24	9	7	-2	5	.
NC(=O)c1sc2nc3c(c(-c4ccco4)c2c1N)CCC3	24	38	8	9	-2	-15	.
CCCN(CC(=O)Nc1ccccc1C)C(=O)c1sc2ccccc2c1Cl	26	-6	-8	13	.	-7	.
CC1CCN(C(=S)c2cn(Cc3ccc(F)cc3)c3ccccc23)CC1	27	36	55*	20	16	-10	38*
O=C(CN1CCc2ccccc2C1)NC1CCCC1	0	4	4	3	-10	0	.
COc1ccc(C(=O)N2N=C3CC(C)(C)OCC3C2c2ccccc2)cc1 (stereo not given)	29	22	30	9	1	24	.
NC(=S)N/N=C\c1ccccc1OCc1ccccc1	53*	10	41*	39	-4	-7	-37	tim23-1 conf=22
O=C(NC(=S)NNC(=O)c1ccccc1O)c1ccccc1	62*	11	49*	46	93*	19	42*	tim23-1 conf=-28
Cc1ccccc1NCN1C(=O)C2CCC(C)(C1=O)C2(C)C (stereo not given)	2	2	10	6	-8	24	.
COc1ccc(Cn2c(=O)oc3ccc(C)cc32)cc1	18	-6	97*	30	6	1	5
N/C(=N\OC(=O)c1ccc(Cl)cc1[N+](=O)[O-])c1ccccn1	77*	7	62*	9	-1	1	71*	tim23-1 conf=71*
N#Cc1c(SCC(=O)Nc2nncs2)sc2c(O)cc(=O)[nH]c12	2	-28	8	13	5	-4	.
Cc1ccc(N/C(N)=N/c2nc(C)cc(N3CCCCC3)n2)c(C)c1	0	2	-10	2	-8	-5	.
CCOC(=O)N1CCC2(CC1)C(C#N)=C(N)Oc1c2sc2nc(C)cc(C)c12	61*	36	51*	6	31	-36	36*	tim23-1 conf=51*
Cc1cccc(C(=O)Nc2ccc(C(=O)/C=C/c3ccncc3)cc2)c1	62*	34	26	23	2	-13	.	tim23-1 conf=59*
CCOC(=O)C1CCN(S(=O)(=O)c2ccc3c(c2)CCN3C(=O)C2CCC2)CC1	51*	1	62*	14	-1	2	20	tim23-1 conf=66*
O=C(c1cccc(N2C(=O)C3C4C=CC(C4)C3C2=O)c1)N1CCN(c2ccccc2)CC1 (stereo not given)	14	1	-1	8	2	.	.
O=C1/C(=C/c2ccncc2)SC(=S)N1C1CCCCC1	51*	36	50*	24	-23	-27	-8	tim23-1 conf=39*
